Screening data deposited in PubChem BioAssay by several laboratories.
KLK7 zymogen act: activators of human kallikrein-7 zymogen; activation, % at 7 µM; AID 652039; purified proKLK7, EDANS-DABCYL substrate fluorescence; 100% is mature enzyme control, 0% vehicle; 370,000 compounds, 0.9% hits; P49862;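 active means activation above the mean of all tested compounds plus 3 SD, computed per campaign excluding outliers beyond control limits, cut at about 13% in these data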
Target sequence (P49862 whole entry, looked up): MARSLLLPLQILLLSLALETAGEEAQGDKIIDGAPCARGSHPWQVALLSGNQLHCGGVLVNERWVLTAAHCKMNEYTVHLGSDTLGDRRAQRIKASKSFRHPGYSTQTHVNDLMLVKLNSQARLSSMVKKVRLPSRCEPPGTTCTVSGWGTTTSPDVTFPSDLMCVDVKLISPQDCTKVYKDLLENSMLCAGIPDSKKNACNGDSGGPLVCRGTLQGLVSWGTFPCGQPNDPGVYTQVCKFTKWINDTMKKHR
SMARCA2 activ: increases SMARCA2 function in MMTV reporter cells | MG213 cells, MMTV-luciferase reporter, dexamethasone, overnight | activation, % at 9.1 µM | 370,000 compounds, 1% hits; in the data active means activation above about 7.8%;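 further: 0% = vehicle wells and 100% = reference activator wells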
FXN GAA850 act: increases GAA850 frataxin promoter reporter activity; 360,000 compounds, 0.56% hits; HEK293 lucGAA850 FXN promoter luciferase reporter, 24 h; percent of 10 µM SAHA response; activation, % at 6 µM;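 active means activation above the average of all compounds screened plus 3 SD, cutoff fixed separately per campaign, cut at about 7.5% in these data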;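 further: 0% = DMSO wells and 100% = 10 µM SAHA wells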
FAS-TE inh: FAS thioesterase (human) inhibition; 360,000 compounds, 0.67% hits; AID 602261; recombinant FAS-TE, OMFH fluorogenic substrate, fluorescence endpoint; inhibition, % at 15 µM;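 active means compounds whose normalised, plate-corrected inhibition of enzyme fluorescence in the single-dose primary screen is 50% or more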;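 further: 0% = DMSO with enzyme and 100% = substrate without enzyme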
KLK7 act conf: confirmation of human kallikrein-7 zymogen activators | 3,200 compounds, 68% hits | shares compounds with KLK7 zymogen act | purified proKLK7, EDANS-DABCYL substrate fluorescence; scaled: vehicle 0, mature enzyme 100 | activation, % at 7 µM;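 active means activation, as change over the incubation, above the mean of all tested compounds plus 3 SD, cut at about 13% in these data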
EDANS-DABCYL int: counter-screen for kallikrein-7 activators: EDANS-DABCYL optical interference | shares compounds with KLK7 zymogen act | EDANS-DABCYL substrate fluorescence interference, no enzyme, 4 h; solvent 0%, active enzyme control 100% | activation, % at 7 µM | 3,200 compounds, 80% hits | AID 686952;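 active means activation above the all-compound mean plus 3 SD, ignoring values outside control-based bounds, cut at about 4.8% in these data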;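 further: value is the 4 h activation minus the activation read at time zero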
EDANS interf: counter-screen for kallikrein-7 activators: EDANS-DABCYL interference, dose response; EC50, µM; 250 compounds, 20% hits; EDANS-DABCYL peptide fluorescence interference, no enzyme; shares compounds with KLK7 zymogen act; AID 720493;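 active means compounds that raise the fluorescence signal in this interference counterscreen, with EC50 at or below 10 µM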;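 further: intact quenched peptide substrate alone read at 355 nm excitation and 520 nm emission; signal is fluorescence gain from T0 to T4 after four hours at room temperature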
An asterisk follows results filed as active; . = no result given. The list is not random: actives were taken first. Their share in the collection is about 2.9%.

SMILES | KLK7 zymogen act | SMARCA2 activ | FXN GAA850 act | FAS-TE inh | KLK7 act conf | EDANS-DABCYL int | others
CCCCCCCCN1C(=O)[C@H](CC(=O)NCc2cccc3ccccc23)C[C@@]2(C(=O)OCC)CCC=C12 | 0 | -4 | . | . | . | .
CCCCNC(=O)CCC(=O)Nc1ccc2nc(N3CCN(C)CC3)cc(C)c2c1 | 1 | 2 | 3 | -5 | . | .
CC1=C(C(=O)Nc2ccccn2)C(c2cn(C)nc2C)C2=C(CCCC2=O)N1 (centres undefined) | 15* | -1 | 2 | -9 | 19* | 21*
CC(=O)c1ccc(N2CCN(S(=O)(=O)c3cc4c(cc3C)NC(=O)CO4)CC2)cc1 | 20* | -6 | 1 | 3 | 11 | 8.1*
C=CCOc1ccc(CN(C)CC(=O)Nc2ccccc2[N+](=O)[O-])cc1 | 0 | -4 | 2 | 31 | . | .
CCCc1cc(=O)oc2cc(C)cc(OCC(=O)N3CCC(C(N)=O)CC3)c12 | 17* | 1 | -1 | -4 | 4 | 10*
O=c1c2ccccc2nc2ccccn12 | 50* | 7 | 3 | -4 | 42* | 41*
COc1ccc(OC)c(CC(NC(C)=O)C(=O)NC2CCN(c3nnnn3-c3ccccc3)CC2)c1 (centres undefined) | 0 | -4 | . | . | . | .
O=C(NCc1nnnn1-c1ccc(F)c(F)c1)c1ccc2ccccc2c1 | 0 | -1 | 1 | -1 | . | .
O=c1[nH]c(=O)c2nc(-c3ccc(Cl)cc3)cnc2[nH]1 | 57* | 1 | 0 | 1 | 70* | 69*
Cc1cc(C)c2oc(-c3ccc(Cl)c(NC(=O)c4ccc(C#N)cc4F)c3)nc2c1 | 0 | 4 | 3 | 1 | . | .
Cc1ccc(-c2cc(C(=O)OCC(=O)N(C)C3CCS(=O)(=O)C3)c3ccccc3n2)o1 (centres undefined) | 135* | 1 | 1 | -5 | 14* | 11* | EDANS interf=7*
Fc1ccc(CSc2ccc(-c3ccc4c(c3)OCO4)nn2)cc1 | 0 | 1 | 0 | 23 | . | .
Cc1cccn2c(=O)c3cc(C(=O)NCc4ccco4)c(=N)n(C(C)C)c3nc12 | 26* | 3 | 2 | -6 | 7 | 4
CN(C)c1ccc(CNC(=O)CN(C)S(=O)(=O)c2ccc3c(c2)c(=O)n(C)c(=O)n3C)cc1 | 0 | 1 | 1 | 14 | . | .
O=C(NCc1ccccc1F)c1cc(=O)[nH]c2ccccc12 | 2 | -4 | 3 | -4 | . | .
O=C(O)/C=C/c1ccc(S(=O)(=O)Nc2ccc(C(=O)NCC(=O)O)cc2)cc1 | -1 | 0 | 0 | -2 | . | .
CC(C)NC(=S)NCc1cccnc1 | 0 | -4 | 2 | -6 | . | .
COCCN(C(=O)Cc1cccs1)c1nnc(-c2ccncc2)s1 | 17* | -3 | 2 | -10 | 40* | 42*
COc1ccc(-c2ccnc3cc(C(=O)O)nn23)cc1 | 13* | -2 | 0 | -5 | 34* | 32*
CCOCCC(=O)Nc1ccc2c(c1)c(=O)n(C)n2-c1ccccc1F | 21* | 1 | 0 | -9 | 21* | 22*
C/C(=N\NC(=O)c1cc(-c2ccc(C)s2)nc2ccccc12)c1cccnc1 | 66* | -4 | 2 | 6 | -151 | -211
Cc1cnc(C(=O)Nc2ccc(N3CCOCC3)cc2)cn1 | 0 | -1 | 4 | -4 | . | .
CC(=O)c1ccc(-c2ccc(C(=O)N3CCC(C(N)=O)CC3)o2)cc1 | 24* | 1 | -3 | -4 | 27* | 29*
C/C(=N\NC(=O)CC#N)c1cc2ccc(O)cc2oc1=O | 61* | -2 | 1 | -26 | 46* | 43*
Cc1ccccc1Cn1ccc(-c2ccc3c(c2)OCO3)n1 | 0 | 2 | 1 | 26 | . | .
Cc1cc(Nc2cc(C(F)(F)F)cc(C(F)(F)F)c2)cc(=O)n1-c1cc(C(F)(F)F)cc(C(F)(F)F)c1 | 0 | -1 | . | . | . | .
CNc1cnc(-c2ccc(F)c(F)c2F)cn1 | 13* | 5 | 6 | -3 | 13* | 13*
